Several values for one entry are separate records, joined by “and”; a condition that tells them apart may be missing. Identical values can stand only once. Among all 5,500 compounds or so, about 2,000 (36%) were called active. Inconclusive results (about 18%) are left out. No stated cut-off is given here; in the data, active means normalized growth mostly below about 0.91 (no sharp cut-off); inconclusive means no clear call, values can overlap the other calls; inactive means mostly above about 0.92. This is one part of the list.
Assay: chemical genetic growth profiling, strain panel (AID 1159580);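 further: tested at 20 µM; growth read once vehicle control cultures reached saturation at 30 °C; 1 = growth at the plate median or of vehicle wells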
Conditions: growth OD
[1] = S. cerevisiae deletion strains, locus YBR229C, strain ROT2, stronger effect = lower value
[2] = S. cerevisiae deletion strains, locus YDL101C, strain DUN1, stronger effect = lower value
[3] = S. cerevisiae deletion strains, locus YDR150W, strain NUM1, stronger effect = lower value
[4] = S. cerevisiae deletion strains, locus YEL061C, strain CIN8, stronger effect = lower value
[5] = S. cerevisiae deletion strains, locus YGR078C, strain PAC10, stronger effect = lower value
[6] = S. cerevisiae deletion strains, locus YHR030C, strain SLT2, stronger effect = lower value
[7] = S. cerevisiae deletion strains, locus YJR043C, strain POL32, stronger effect = lower value
[8] = S. cerevisiae deletion strains, locus YJR075W, strain HOC1, stronger effect = lower value
[9] = S. cerevisiae deletion strains, locus YLR039C, strain RIC1, stronger effect = lower value
[10] = S. cerevisiae deletion strains, locus YLR262C, strain YPT6, stronger effect = lower value
[11] = S. cerevisiae deletion strains, locus YMR263W, strain SAP30, stronger effect = lower value
[12] = S. cerevisiae deletion strains, locus YMR307W, strain GAS1, stronger effect = lower value
[13] = S. cerevisiae deletion strains, locus YNL128W, strain TEP1, stronger effect = lower value
[14] = S. cerevisiae deletion strains, locus YNL322C, strain KRE1, stronger effect = lower value
[15] = S. cerevisiae deletion strains, locus YPL055C, strain LGE1, stronger effect = lower value
[16] = S. cerevisiae deletion strains, locus YPL241C, strain CIN2, stronger effect = lower value
[17] = S. cerevisiae strains, strain wild type, stronger effect = lower value

Measured: normalized growth

O=C(NCCSCc1ccc(Cl)cc1)c1ccc(Cl)cc1
inactive: S. cerevisiae deletion strains, locus YAL013W, strain DEP1, stronger effect = lower value 0.941 | [2] 0.915 | [3] 0.925 | [4] 1.02 | [7] 0.948 | [8] 0.954 | [9] 1.09 | S. cerevisiae deletion strains, locus YLR058C, strain SHM2 (second series), stronger effect = lower value 0.972 | [10] 1.01 | S. cerevisiae deletion strains, locus YML094W, strain GIM5, stronger effect = lower value 0.881 | [11] 0.954 | [12] 0.849 | [13] 0.965 | [14] 0.961 | S. cerevisiae deletion strains, locus YNR030W, strain Alg12, stronger effect = lower value 0.936 | [15] 0.893 | [16] 1.03 | S. cerevisiae deletion strains, locus YPR135W, strain CTF4, stronger effect = lower value 1.07
active: [1] 0.919 | [5] 0.902 | [6] 0.0946 | S. cerevisiae deletion strains, locus YHR087W, strain rtc3, stronger effect = lower value 0.903 | S. cerevisiae deletion strains, locus YJL187C, strain SWE1, stronger effect = lower value 0.897 | S. cerevisiae deletion strains, locus YLR085C, strain ARP6, stronger effect = lower value 0.724 | S. cerevisiae deletion strains, locus YMR219W, strain ESC1, stronger effect = lower value 0.932 | S. cerevisiae deletion strains, locus YNL153C, strain GIM3, stronger effect = lower value 0.907 | S. cerevisiae deletion strains, locus YNL298W, strain CLA4 (second series), stronger effect = lower value 0.684 | [17] 0.887

NCCNC(=O)c1ccc(Cl)cc1
inactive: S. cerevisiae deletion strains, locus YAL040C, strain CLN3, stronger effect = lower value 1.07 | S. cerevisiae deletion strains, locus YBR021W, strain FUR4, stronger effect = lower value 0.997 | [1] 0.994 | S. cerevisiae deletion strains, locus YCL029C, strain bik1, stronger effect = lower value 0.986 | S. cerevisiae deletion strains, locus YCL061C, strain MRC1 (second series), stronger effect = lower value 0.997 | S. cerevisiae deletion strains, locus YDL035C, strain GPR1, stronger effect = lower value 0.997 | S. cerevisiae deletion strains, locus YDL074C, strain BRE1, stronger effect = lower value 1.05 | [2] 0.994 | S. cerevisiae deletion strains, locus YDL134C, strain PPH21, stronger effect = lower value 0.98 | S. cerevisiae deletion strains, locus YDL185W, strain tfp1, stronger effect = lower value 0.984 | S. cerevisiae deletion strains, locus YDL192W, strain arf1, stronger effect = lower value 0.973 | S. cerevisiae deletion strains, locus YDR101C, strain arx1, stronger effect = lower value 1.03 | [3] 0.998 and 0.995 | S. cerevisiae deletion strains, locus YDR162C, strain NBP2, stronger effect = lower value 0.984 | S. cerevisiae deletion strains, locus YDR318W, strain mcm21, stronger effect = lower value 0.987 | S. cerevisiae deletion strains, locus YDR363W, strain ESC2, stronger effect = lower value 1.01 | S. cerevisiae deletion strains, locus YDR388W, stronger effect = lower value 0.98 | S. cerevisiae deletion strains, locus YDR502C, strain sam2, stronger effect = lower value 1 | [4] 0.99 | S. cerevisiae deletion strains, locus YER002W, strain NOP16, stronger effect = lower value 1.02 | S. cerevisiae deletion strains, locus YER110C, stronger effect = lower value 0.959 | S. cerevisiae deletion strains, locus YER155C, strain BEM2, stronger effect = lower value 0.999 | S. cerevisiae deletion strains, locus YER167W, strain BCK2, stronger effect = lower value 0.99 | S. cerevisiae deletion strains, locus YGL078C, strain dbp3, stronger effect = lower value 0.961 | S. cerevisiae deletion strains, locus YGL086W, strain mad1, stronger effect = lower value 1.01 | S. cerevisiae deletion strains, locus YGL248W, strain PDE1, stronger effect = lower value 0.996 | [5] 1.03 and 0.988 | S. cerevisiae deletion strains, locus YGR135W, strain pre9, stronger effect = lower value 0.948 | S. cerevisiae deletion strains, locus YGR252W, strain gcn5, stronger effect = lower value 0.931 | [6] 0.987 | S. cerevisiae deletion strains, locus YHR079C, strain IRE1 (second series), stronger effect = lower value 0.991 | S. cerevisiae deletion strains, locus YHR094C, strain hxt1, stronger effect = lower value 0.986 | S. cerevisiae deletion strains, locus YHR129C, strain ARP1, stronger effect = lower value 0.998 | S. cerevisiae deletion strains, locus YHR200W, strain rpn10, stronger effect = lower value 0.983 | S. cerevisiae deletion strains, locus YIL066C, strain RNR3, stronger effect = lower value 0.998 | S. cerevisiae deletion strains, locus YIL073C, strain SPO22, stronger effect = lower value 0.94 | S. cerevisiae deletion strains, locus YIL125W, strain kgd1, stronger effect = lower value 0.988 | S. cerevisiae deletion strains, locus YIR030C, strain dcg1, stronger effect = lower value 0.982 | S. cerevisiae deletion strains, locus YJL095W, strain BCK1, stronger effect = lower value 1.02 | S. cerevisiae deletion strains, locus YJL134W, strain LCB3, stronger effect = lower value 0.991 | S. cerevisiae deletion strains, locus YJL168C, strain set2, stronger effect = lower value 0.984 | S. cerevisiae deletion strains, locus YJL187C, strain SWE1 (second series), stronger effect = lower value 1 | [7] 1.02 | [8] 0.999 | S. cerevisiae deletion strains, locus YKL009W, strain mrt4, stronger effect = lower value 0.969 | S. cerevisiae deletion strains, locus YKL068W, stronger effect = lower value 0.989 | S. cerevisiae deletion strains, locus YKL085W, strain MDH1 (second series), stronger effect = lower value 1 | S. cerevisiae deletion strains, locus YKL085W, strain MDH1, stronger effect = lower value 1 | S. cerevisiae deletion strains, locus YKL190W, strain CNB1, stronger effect = lower value 0.998 | S. cerevisiae deletion strains, locus YKR001C, strain vps1, stronger effect = lower value 0.993 | [9] 1.04 | S. cerevisiae deletion strains, locus YLR058C, strain SHM2, stronger effect = lower value 0.988 | S. cerevisiae deletion strains, locus YLR102C, strain apc9, stronger effect = lower value 0.976 | [10] 0.996 | S. cerevisiae deletion strains, locus YLR268W, strain sec22, stronger effect = lower value 0.992 | S. cerevisiae deletion strains, locus YLR330W, strain CHS5, stronger effect = lower value 0.999 | S. cerevisiae deletion strains, locus YLR342W, strain FKS1 (second series), stronger effect = lower value 0.984 | S. cerevisiae deletion strains, locus YLR371W, strain rom2, stronger effect = lower value 0.991 | S. cerevisiae deletion strains, locus YLR418C, strain cdc73, stronger effect = lower value 0.975 | S. cerevisiae deletion strains, locus YML016C, strain PPZ1, stronger effect = lower value 0.991 | S. cerevisiae deletion strains, locus YML032C, strain rad52, stronger effect = lower value 0.984 | S. cerevisiae deletion strains, locus YML124C, strain tub3, stronger effect = lower value 0.99 | S. cerevisiae deletion strains, locus YMR078C, strain ctf18, stronger effect = lower value 0.967 | S. cerevisiae deletion strains, locus YMR223W, strain ubp8, stronger effect = lower value 0.958 | [11] 1.01 and 0.997 | [12] 0.984 and 0.965 | S. cerevisiae deletion strains, locus YNL067W, strain RPL9B, stronger effect = lower value 1.01 | [13] 0.984 and 0.991 | S. cerevisiae deletion strains, locus YNL175C, strain NOP13, stronger effect = lower value 0.99 | S. cerevisiae deletion strains, locus YNL197C, strain WHI3, stronger effect = lower value 0.992 | S. cerevisiae deletion strains, locus YNL224C, strain SQS1, stronger effect = lower value 0.999 | S. cerevisiae deletion strains, locus YNL233W, strain BNI4, stronger effect = lower value 1.02 | S. cerevisiae deletion strains, locus YNL250W, strain rad50, stronger effect = lower value 0.942 | S. cerevisiae deletion strains, locus YNL271C, strain bni1, stronger effect = lower value 0.983 | S. cerevisiae deletion strains, locus YNL298W, strain CLA4, stronger effect = lower value 0.96 | S. cerevisiae deletion strains, locus YNL307C, strain MCK1, stronger effect = lower value 0.981 | [14] 1.01 | S. cerevisiae deletion strains, locus YNR052C, strain pop2, stronger effect = lower value 0.974 | S. cerevisiae deletion strains, locus YOL006C, strain TOP1, stronger effect = lower value 1.08 | S. cerevisiae deletion strains, locus YOL012C, strain htz1 1.91 | S. cerevisiae deletion strains, locus YOL147C, strain pex11, stronger effect = lower value 0.985 | S. cerevisiae deletion strains, locus YOR061W, strain CKA2, stronger effect = lower value 0.992 | S. cerevisiae deletion strains, locus YOR069W, strain VPS5, stronger effect = lower value 0.984 | S. cerevisiae deletion strains, locus YOR083W, strain WHI5 (second series), stronger effect = lower value 0.99 | S. cerevisiae deletion strains, locus YOR136W, strain idh2, stronger effect = lower value 0.993 | S. cerevisiae deletion strains, locus YOR144C, strain elg1, stronger effect = lower value 0.983 | S. cerevisiae deletion strains, locus YOR184W, strain ser1, stronger effect = lower value 0.968 | S. cerevisiae deletion strains, locus YOR316C, strain cot1, stronger effect = lower value 0.981 | [15] 1.01 | [16] 0.997 | S. cerevisiae deletion strains, locus YPR119W, strain clb2, stronger effect = lower value 0.977 | S. cerevisiae deletion strains, locus YPR141C, strain kar3, stronger effect = lower value 0.978 | S. cerevisiae deletion strains, locus YPR163C, strain tif3, stronger effect = lower value 0.987 | S. cerevisiae deletion strains, locus YPR167C, strain met16, stronger effect = lower value 0.973 | S. cerevisiae deletion strains, strain wtn01, stronger effect = lower value 0.968 | [17] 0.998

— PubChem BioAssay AID1159580 (chemical genetic matrix, 2015)
